Out of some 360,000 compounds screened, about 3,900 (1.1%) were called active. Only a selection was taken, and actives are over-represented in it overall. Values without a mark were called inactive.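 How the source made its calls: active means mean replicate inhibition score of at least 50 and every replicate individually at or above 50; inconclusive means only one of the two criteria met; inactive means mean below 50 and not all replicates reaching 50.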
Test: inhibitors of HIV-1 Env-driven cell-cell fusion, primary screen, HeLa-JRFL effector, CEM21 target cells, luciferase (AID 651610);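 further: 0% = plate neutral controls and 100% = maraviroc near 300 nM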
Conditions: stronger effect = higher value; at 16.7 µM unless noted

Structure (SMILES)	inhibition
COc1ccc(CNC(=O)C2(CC3CC(c4ccccc4)=NO3)CCN(C(=O)c3cccc(O)c3)CC2)cc1 (stereo unspecified)	65.8% [at 12.3 µM] (active)
NCC[C@@H]1CC[C@@H](NC(=O)C2CCCC2)[C@H](CO)O1	-16.5%
COc1ccc(CC(N)c2csc(NC(=O)Cc3ccccc3)n2)cc1 (stereo unspecified)	-13.2% [at 12.3 µM]
Cc1ccc(NC(=O)c2nc[nH]c2C(=O)N[C@@H](CCCCNC(=O)OC(C)(C)C)C(=O)OC(C)(C)C)cc1	32.1% [at 12.3 µM]
S=C(c1ccc(-c2ccccc2)o1)N1CCCCC1	-140% [at 12.3 µM]
Cc1c(C(=O)Nc2cccc(S(=O)(=O)N3CCOCC3)c2)oc2ccccc12	60.5% [at 12.3 µM] (active)
COc1ccc(NC(=O)N(C)C[C@@H]2Oc3ccc(NS(=O)(=O)c4ccc(C)cc4)cc3CC(=O)N([C@@H](C)CO)C[C@H]2C)cc1	4.71%
COc1ccc(S(=O)(=O)N(C)C[C@H]2Oc3ccc(NC(=O)Nc4ccccc4)cc3CC(=O)N([C@H](C)CO)C[C@@H]2C)cc1	-2.93%
CCc1cnc(N2[C@H](C#N)[C@H](c3ccc(C4=CCCC4)cc3)[C@@H]2CO)s1	1.6%
CCCNC(=O)Nc1ccc2c(c1)C(=O)N(C)C[C@H](OC)[C@@H](C)CN(C)[C@@H](C)CO2	18.7%
CN1C(=O)c2cc(NC(=O)c3cscn3)ccc2OC[C@H]2O[C@@H](CC(=O)NCC3CC3)CC[C@H]21	-0.83%
O=C(C[C@H]1C[C@H]2c3cc(NC(=O)Cc4ccncc4)ccc3O[C@H]2[C@@H](CO)O1)NCc1cccc(F)c1	3.14%
COc1ccccc1S(=O)(=O)Nc1ccc2c(c1)C(=O)N(C)C[C@H](OC)[C@H](C)CN[C@H](C)CO2	-20.4%
C[C@H](CO)N1C[C@H](C)[C@@H](CN(C)Cc2ccc(C(=O)Nc3ccccc3N)cc2)Oc2c(NC(=O)c3ccc(-c4nccs4)cc3)cccc2C1=O	-33.5%
Cc1ccc(-n2c(N)c(C(=O)N3CCOCC3)sc2=S)c(C)c1	24.4% [at 12.3 µM]
NC(=S)NN=Cc1ccc(OC(=O)COc2cc(Cl)c(Cl)cc2Cl)cn1	74.3% [at 12.3 µM] (active)
C[C@H](CO)N1C[C@H](C)[C@H](CN(C)C(=O)c2ccccc2)OCCCC[C@H](C)Oc2ccc(NS(C)(=O)=O)cc2C1=O	-12.1%
COc1ccc(NC(=O)N(C)C[C@H]2Oc3ccc(NC(=O)NC(C)C)cc3CC(=O)N([C@H](C)CO)C[C@H]2C)cc1	2.47%
CN(C)[C@@H]1C(=O)C(C(N)=O)=C(O)[C@@]2(O)C(=O)C3=C(O)c4c(O)ccc(Cl)c4[C@@H](O)[C@H]3C[C@@H]12	71.9% [at 12.3 µM] (active)
CS(=O)(=O)Nc1ccc2c(c1)[C@@H]1C[C@H](CC(=O)NCc3cc(F)ccc3F)O[C@@H](CO)[C@@H]1O2	18.1%
C[C@@H]1CN([C@H](C)CO)C(=O)c2cccc(NS(=O)(=O)c3ccc(Cl)cc3)c2O[C@H]1CN(C)Cc1ccc(C(F)(F)F)cc1	9.64%
CCN(C(=O)CN1C(=O)/C(=C/c2ccc(F)cc2)SC1=S)C1CCS(=O)(=O)C1 (stereo unspecified)	-11.4% [at 12.3 µM]
CSc1ccc(CN2CCC2(C)C(=O)NCc2ccccc2Br)cc1 (stereo unspecified)	26.2% [at 12.3 µM]
C[C@@H]1CCCCO[C@H](CN(C)C(=O)C2CCCCC2)[C@@H](C)CN([C@H](C)CO)C(=O)c2cc(NC(=O)C3CCCCC3)ccc2O1	13.6%

Structure (SMILES)	inhibition
C=CCOCCN(C)C1=NS(=O)(=O)c2ccccc21	1.56% [at 12.3 µM]
COc1cccc(S(=O)(=O)N(C)C[C@@H]2Oc3ncc(-c4cccc(C(=O)N(C)C)c4)cc3C(=O)N([C@H](C)CO)C[C@H]2C)c1	3.38%
CCn1c(=S)[nH]c2sc3c(c2c1=O)CCCCC3	-33.7% [at 12.3 µM]
COc1ccc(Oc2cn[nH]c2-c2ccc(OC)cc2O)cc1	4.87% [at 12.3 µM]
COC(=O)[C@]1(Cc2ccccc2)N[C@H](CN(C)S(=O)(=O)c2ccc(F)cc2)[C@@H]2C(=O)N(Cc3ccccc3)C(=O)[C@@H]21	31.6% [at 12.3 µM]
Cc1ccc(S(=O)(=O)N(C)C[C@H]2Oc3ccc(NS(C)(=O)=O)cc3CC(=O)N([C@@H](C)CO)C[C@H]2C)cc1	-22.8%
C[C@@H]1CN([C@@H](C)CO)C(=O)c2cc(NC(=O)Nc3cccc4ccccc34)ccc2O[C@@H]1CN(C)C(=O)Nc1cccc2ccccc12	7.37%
Cc1ccc(S(=O)(=O)N(C)CC(=O)N2CCc3ccccc32)cc1	-5.79% [at 12.3 µM]
C[C@@H]1CN([C@H](C)CO)C(=O)c2cc(NC(=O)Nc3ccc4c(c3)OCO4)ccc2O[C@H]1CN(C)C(=O)Nc1ccccc1	7.58%
Cc1ccc(C(c2nnnn2CS(=O)(=O)c2ccc(C)cc2)N2CCC(C)CC2)cc1 (stereo unspecified)	53.3% [at 12.3 µM]
c1ccc(-c2cnc(CN3CCN(c4ccccc4)CC3)o2)cc1	3.52% [at 12.3 µM]
O=C(Nc1cccn(Cc2ccccc2Cl)c1=O)NC1CCCCC1	-4.39% [at 12.3 µM]
O=C(C[C@H]1C[C@H]2c3cc(NC(=O)Nc4ccc(C(F)(F)F)cc4)ccc3O[C@H]2[C@@H](CO)O1)NCCc1ccccc1	6.45%
CCOC(=O)[C@@H]1[C@H]2COc3ccc(Br)cc3[C@H]2N2C(=O)N(c3ccc(C)cc3)C(=O)[C@@]12C	-52.6% [at 12.3 µM]
Cc1ccc(-c2cn3cc(C)ccc3n2)cc1	60.5% [at 12.3 µM] (active)
C[C@H](CO)N1C[C@H](C)[C@H](CN(C)S(=O)(=O)c2cccs2)Oc2ccc(NS(=O)(=O)c3ccc(Cl)cc3)cc2CC1=O	55.2% (active)
C[C@@H]1CN([C@@H](C)CO)C(=O)c2cc(NC(=O)C3CCCCC3)ccc2O[C@@H](C)CCCCO[C@H]1CN(C)C(=O)CCC(F)(F)F	7.33%
C[C@@H]1CN([C@@H](C)CO)S(=O)(=O)c2ccc(C#C[C@@H](C)O)cc2O[C@@H]1CN(C)CC1CC1	-13.5%
C[C@H]1CCCCO[C@@H](CN(C)Cc2ccc(C(=O)O)cc2)[C@@H](C)CN([C@@H](C)CO)C(=O)c2cc(NS(C)(=O)=O)ccc2O1	18.6%
O=C(CN(c1cc(C(F)(F)F)ccc1Cl)S(=O)(=O)c1ccccc1)NCc1cccnc1	85.1% [at 12.3 µM] (active)
C[C@H](NC(=O)c1nc[nH]c1C(=O)NCC(=O)OC(C)(C)C)C(=O)OCc1ccccc1	-4.51% [at 12.3 µM]
CCCCNC(=O)N(O)C1N(/N=C/c2ccc(N(C)C)cc2)C(=S)SC1(C)C (stereo unspecified)	10.2% [at 12.3 µM]
COC(=O)[C@]1(Cc2ccccc2)N[C@H](CN(C)S(=O)(=O)c2ccc(OC(F)(F)F)cc2)[C@@H]2C(=O)N(Cc3ccccc3)C(=O)[C@@H]21	48.1% [at 12.3 µM]
N#C[C@H]1[C@@H](c2ccc(C3=CCCCC3)cc2)[C@@H](CO)N1C(=O)NC1CCCCC1	0.133%

Structure (SMILES)	inhibition
C[C@@H]1CN([C@H](C)CO)C(=O)Cc2cc(NC(=O)c3ccncc3)ccc2O[C@H]1CN(C)Cc1ccc(-c2ccccc2)cc1	18.5%
CNC[C@@H]1Oc2c(NC(=O)Nc3ccc(OC)cc3)cccc2C(=O)N([C@@H](C)CO)C[C@@H]1C	5.18%
CCc1ccc(CN(C)C(=O)CCc2nnc(-c3ccc(-c4ccccc4)cc3)o2)nc1	55.8% [at 12.3 µM] (active)
COc1ccc(S(=O)(=O)N(C)C[C@@H]2OCCCC[C@H](C)Oc3ccc(NC(=O)NC4CCCCC4)cc3C(=O)N([C@H](C)CO)C[C@H]2C)cc1	20.2%
C[C@H](CO)N1C[C@H](C)[C@@H](CN(C)Cc2ccc3c(c2)OCO3)Oc2c(cccc2N(C)C)C1=O	-26.8%
O=C(C[C@H]1C[C@@H]2c3cc(NC(=O)C4CCC4)ccc3O[C@@H]2[C@H](CO)O1)NCCN1CCCCC1	16.8%
CCn1c(SCC(=O)NC2CCCC2)nnc1-c1ccoc1C	-2.28% [at 12.3 µM]
CN(C(=O)CC(NC(=O)c1ccccc1)(c1ccccc1)c1ccccc1)c1ccccc1	68.6% [at 12.3 µM] (active)
CC(C)NC(=O)N(C)C[C@@H]1OCCCC[C@@H](C)Oc2ccc(NC(=O)NC3CCCCC3)cc2C(=O)N([C@@H](C)CO)C[C@@H]1C	-9.6%
COc1ccc(NC(=O)Nc2ccc3c(c2)CC(=O)N([C@H](C)CO)C[C@H](C)[C@H](CN(C)S(=O)(=O)c2ccccc2)O3)cc1	59.1% (active)
COc1cccc(-c2nc(CS(=O)(=O)CC(=O)NCCc3ccc(OC)c(OC)c3)c(C)o2)c1	28.2% [at 12.3 µM]
C[C@@H]1CN([C@H](C)CO)C(=O)c2cc(C#CC3CCCCC3)cnc2O[C@@H]1CN(C)C(=O)NC1CCCC1	10.8%
c1ccc2c(c1)OCC(CNc1ncnc3nc[nH]c13)O2 (stereo unspecified)	72.9% [at 12.3 µM] (active)
O=C(C[C@H]1C[C@H]2c3cc(NC(=O)c4ccc5c(c4)OCO5)ccc3O[C@H]2[C@@H](CO)O1)NCc1cccc(F)c1	-9.68%
CCOC(=O)C(C)Oc1cccc2c(=O)n(CC(=O)NCCc3ccc(OC)c(OC)c3)ccc12 (stereo unspecified)	88.4% [at 12.3 µM] (active)
CCc1ccc(N(CC(=O)NCc2cccnc2)S(=O)(=O)c2ccccc2)cc1	10.5% [at 12.3 µM]
CC12C(=O)N(c3ccccc3)C(=O)C1C(c1ccccc1)N1CCCN12 (stereo unspecified)	6.12% [at 12.3 µM]
CN(Cc1ccc(F)cc1)C(=O)CN1C(=O)c2ccccc2S1(=O)=O	-26% [at 12.3 µM]
O=C(CC(O)(C(F)(F)F)C(F)(F)F)Nc1ccc(Cl)c(Cl)c1	109% [at 12.3 µM] (active)
CC(NCc1ccccc1OC1CCCC1)c1ccccc1 (stereo unspecified)	62.5% [at 12.3 µM] (active)
CO[C@@H]1CN(C)C(=O)c2cc(NC(C)=O)ccc2OC[C@@H](C)N(C(=O)NC2CCCCC2)C[C@H]1C	27.6%
O=C(C[C@H]1CC[C@H]2[C@@H](COC[C@H](O)CN2CCC(F)(F)F)O1)N1CCC(Cc2ccccc2)CC1	32.1%
C[C@H](CO)N1C[C@H](C)[C@@H](CN(C)C(=O)c2ccccc2)OCCCC[C@H](C)Oc2ccc(NC(=O)c3ccccc3)cc2C1=O	-52.7%

Reference: PubChem BioAssay AID651610 (Broad Institute, 2012)
